# PubChem BioAssay (Tox21)
# “And” between values parts separate entries of the source, which are not always exact repeats. Identical values can stand only once. A number with no mark means an inactive call. Records with an inconclusive call do not appear. Where a call stands in place of a potency, no number is given. The source made the active and inactive calls. The call rests on the fitted dose curve.
# Key:
# [1] = biological target: Acetylcholinesterase (Homo sapiens) (UniProt P22303); assay: Acetylcholinesterase (AChE) small molecule antagonists: colormetric cell-based qHTS assay (AID 1347395); further: nearly all actives have a fitted effect of over 30% in size
# Acetylcholinesterase (Homo sapiens), sequence (P22303 whole entry, looked up): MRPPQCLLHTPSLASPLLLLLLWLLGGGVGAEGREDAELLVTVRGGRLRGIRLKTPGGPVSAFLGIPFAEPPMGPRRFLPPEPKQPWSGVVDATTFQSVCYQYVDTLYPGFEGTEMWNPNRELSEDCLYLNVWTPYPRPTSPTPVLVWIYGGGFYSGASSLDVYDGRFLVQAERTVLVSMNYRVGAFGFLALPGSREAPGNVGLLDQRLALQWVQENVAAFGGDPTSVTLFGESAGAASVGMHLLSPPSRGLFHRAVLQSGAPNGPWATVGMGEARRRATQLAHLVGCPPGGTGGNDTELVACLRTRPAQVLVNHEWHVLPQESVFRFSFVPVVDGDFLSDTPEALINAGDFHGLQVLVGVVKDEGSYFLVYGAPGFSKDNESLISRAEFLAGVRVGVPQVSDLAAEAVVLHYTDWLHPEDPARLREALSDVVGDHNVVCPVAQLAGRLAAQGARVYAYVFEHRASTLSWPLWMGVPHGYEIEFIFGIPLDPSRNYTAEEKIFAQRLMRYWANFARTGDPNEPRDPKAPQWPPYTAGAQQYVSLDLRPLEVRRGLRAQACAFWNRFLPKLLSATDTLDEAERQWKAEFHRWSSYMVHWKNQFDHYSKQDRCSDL
# In short: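 In this cell-based qHTS, attached SH-SY5Y cells were treated with test chemicals for 30 min, after which acetylthiocholine hydrolysis was followed by DTNB colour development over 90 min at 37 C.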
# [2] = biological target: Acetylcholinesterase (Homo sapiens) (UniProt P22303); assay: Acetylcholinesterase (AChE) small molecule antagonists: enzyme-based qHTS assay (AID 1347397); settings: Potency: AChE enzyme activity inhibition; outcome: AChE enzyme activity inhibition; further: nearly all actives have a fitted effect of over 55% in size; further: potency means the concentration at half of the fitted maximal effect
# In short: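 Absorbance-based detection of thiocholine with DTNB served as the read-out. Recombinant human AChE was exposed to compound for 30 min at RT before a 10 min RT incubation with acetylthiocholine.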
# [3] = biological target: Acetylcholinesterase (Homo sapiens) (UniProt P22303); assay: Acetylcholinesterase (AChE) small molecule antagonists: fluorescence cell-based qHTS assay (AID 1347398); settings: Potency: AChE activity; outcome: AChE activity; further: nearly all actives have a fitted effect of over 50% in size; further: potency means the concentration at half of the fitted maximal effect
# In short: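 Fluorimetric cell-based assay: intact SH-SY5Y cells, 30 min compound preincubation at 37 C, acetylthiocholine substrate with thiol probe Thiolite Green, 40 min RT development, fluorescence 490/520 nm.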
# [4] = biological target: Acetylcholinesterase (Homo sapiens) (UniProt P22303); assay: Acetylcholinesterase (AChE) small molecule antagonists: enzyme-based qHTS assay with human liver microsomes (AID 1347399); settings: Potency: qHTS inhibition; outcome: qHTS inhibition; further: nearly all actives have a fitted effect of over 60% in size
# In short: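 Recombinant human AChE (50 mU/mL in the enzyme mix) and human liver microsomes (0.25 mg/mL final) were preincubated with compound and NADPH (0.25 mg/mL final) for 30 min at 37 C. Acetylthiocholine/DTNB was then added; thiocholine was read colorimetrically after 10 min at room temperature.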
Compound,Potency [1],Potency [2],Potency [3],Potency [4],"activity, negative = inhibition [1]","activity change, negative = inhibition [2]","activity change, negative = inhibition [3]","activity change, negative = inhibition [4]"
CCCCCCC(O)CCCCCCCCCCC(=O)OC (stereo not given),inactive,inactive,inactive,inactive,–,–,–,–
C=C(C)C(=O)OCCCCCCCCCCCC,inactive,inactive,inactive,inactive,–,–,–,–
O=C(Nc1ccc(Cl)cc1)Nc1ccc(Cl)c(Cl)c1,inactive,inactive,inactive,inactive,–,–,–,–
Cc1cc(O)c(C)c(C)c1O,inactive,inactive,inactive,inactive,–,–,–,–
CCCCN(C)C,inactive,inactive,inactive,inactive,–,–,–,–
CCCCCCCC/C=C\CCCCCCCC(=O)NCc1ccc(O)c(OC)c1,inactive,inactive,inactive,inactive,–,–,–,–
CC(C)Oc1ccccc1O,inactive,inactive,inactive,inactive,–,–,–,–
O=C(/C=C/c1ccccc1)OCCCc1ccccc1,inactive,inactive,inactive,inactive,–,–,–,–
CN(C)c1cc(NC(=O)CNC(C)(C)C)c(O)c2c1C[C@H]1C[C@H]3[C@H](N(C)C)C(=O)C(C(N)=O)=C(O)[C@@]3(O)C(=O)C1=C2O,inactive,inactive,inactive,inactive,–,–,–,–
CCNC(=S)NCC,inactive,inactive,inactive,inactive,–,–,–,–
CCCCC(CC)COC(=O)CCCCC(=O)OCc1ccccc1 (stereo not given),inactive,inactive,inactive,inactive,–,–,–,–
CC(=O)N/N=C/c1ccc([N+](=O)[O-])o1,inactive,inactive,inactive,inactive,–,–,–,–
N#C[C@@H]1C[C@@H]2C[C@@H]2N1C(=O)[C@@H](N)C12CC3CC(CC(O)(C3)C1)C2,inactive,inactive,inactive,inactive,–,–,–,–
CCCCCCCCCCCCCCCCC,inactive,inactive,inactive,inactive,–,–,–,–
C=CCOC(=O)/C=C\C(=O)OCC=C,inactive,inactive,inactive,inactive,–,–,–,–
CCS(=O)(=O)CCn1c([N+](=O)[O-])cnc1C,inactive,inactive,inactive,inactive,–,–,–,–
Cc1c(C2(c3cc(Br)c(O)c(Br)c3C)OS(=O)(=O)c3ccccc32)cc(Br)c(O)c1Br,inactive,inactive,inactive,inactive,–,–,–,–
Nc1cccc(S(=O)(=O)c2cccc(N)c2)c1,inactive,inactive,inactive,inactive,–,–,–,–
Cc1ccc(O)c(C(C)(C)C)c1,inactive,inactive,inactive,inactive,–,–,–,–
CCCCC1CCC(O)CC1 (stereo not given),inactive,inactive,inactive,inactive,–,–,–,–

Compound,Potency [1],Potency [2],Potency [3],Potency [4],"activity, negative = inhibition [1]","activity change, negative = inhibition [2]","activity change, negative = inhibition [3]","activity change, negative = inhibition [4]"
CC(=O)Nc1nnc(S(N)(=O)=O)s1,inactive,inactive,inactive,inactive,–,–,–,–
CC(C)CCCCCCc1ccc(OCCOCCO)cc1,inactive,inactive,inactive,inactive,–,–,–,–
CC1(C)O[C@@H]2C[C@H]3[C@@H]4C[C@H](F)C5=CC(=O)CC[C@]5(C)[C@H]4[C@@H](O)C[C@]3(C)[C@]2(C(=O)CO)O1,inactive,inactive,inactive,inactive,–,–,–,–
CCCCCCCC(=O)OCC(COC(=O)CCCCCCC)OC(=O)CCCCCCC,inactive,inactive,inactive,inactive,–,–,–,–
CC(Cl)C(Cl)Cl (stereo not given),inactive,inactive,inactive,inactive,–,–,–,–
CCCCCCCOC(=O)c1ccc(O)cc1,inactive,inactive,inactive,inactive,–,–,–,–
CC(C)OC(C)C,inactive,inactive,inactive,inactive,–,–,–,–
c1ccc(OCc2ccc(CCCN3CCOCC3)cc2)cc1,inactive,inactive,inactive,inactive,–,–,–,–
COc1cc(Cl)ccc1Cl,inactive,inactive,inactive,inactive,–,–,–,–
C[Si](C)(C)O[Si](O)(O)O,inactive,inactive,inactive,inactive,–,–,–,–
O=C1OCCO1,inactive,inactive,inactive,inactive,–,–,–,–
CCC(C)(C)C1CCC(OC)CC1 (stereo not given),inactive,inactive,inactive,inactive,–,–,–,–
CC/C=C\CCO,inactive,inactive,inactive,inactive,–,–,–,–
CCCCCCCCCC(=O)O,inactive,inactive,inactive,inactive,–,–,–,–
Cn1c(N)nc2nc[nH]c2c1=O,inactive,inactive,inactive,inactive,–,–,–,–
Cc1nnc(C(=O)NC(C)(C)c2nc(C(=O)NCc3ccc(F)cc3)c(O)c(=O)n2C)o1,inactive,inactive,inactive,inactive,–,–,–,–
CCCCCCCCCCC,inactive,inactive,inactive,inactive,–,–,–,–
Cc1cccc(N(C)C(=S)Oc2ccc3c(c2)C2CCC3C2)c1 (stereo not given),inactive,inactive,inactive,inactive,–,–,–,–
COc1ccccc1OC(=O)Oc1ccccc1OC,inactive,inactive,inactive,inactive,–,–,–,–
CCCCCCCCCCCCCCCC(=O)OC,–,–,–,–,2.77% [at 23.6 µM],-0.557% [at 23.6 µM],2.99% [at 23.8 µM],0.243% [at 23.6 µM]

Compound,Potency [1],Potency [2],Potency [3],Potency [4],"activity, negative = inhibition [1]","activity change, negative = inhibition [2]","activity change, negative = inhibition [3]","activity change, negative = inhibition [4]"
C=C(C)C(=O)OCCCCCC,inactive,inactive,inactive,inactive,–,–,–,–
Cc1c2ccccc2c(C)c2c1ccc1ccccc12,inactive,inactive,inactive,inactive,–,–,–,–
CC(C)(C)CCCCCCOC(=O)c1ccccc1C(=O)OCCCCCCC(C)(C)C,inactive,inactive,inactive,inactive,–,–,–,–
CC(=O)Oc1ccccc1C(=O)O,inactive,inactive,inactive,inactive,–,–,–,–
NC1CCCCC1,inactive,inactive,inactive,inactive,–,–,–,–
CCOC(=O)C1=C(C)NC(C)=C(C(=O)OC)C1c1cccc([N+](=O)[O-])c1 (stereo not given),inactive,inactive,inactive,inactive,–,–,–,–
CCCCNc1c(C(=O)OCC)c(C)nc2c1cnn2CC,inactive,inactive,inactive,inactive,–,–,–,–
CCOc1nc(F)cc2nc(S(=O)(=O)Nc3c(Cl)cccc3C(=O)OC)nn12,inactive,inactive,inactive,inactive,–,–,–,–
COc1ccc(OC)c(N=Nc2c(O)ccc3ccccc23)c1,inactive,inactive,inactive,inactive,–,–,–,–
CC(=O)/C=C/c1ccco1,inactive,inactive,inactive,inactive,–,–,–,–
CCCCCCCCCCCCC,inactive,inactive,inactive,inactive,–,–,–,–
CCCCCCCCCCCCN1CCCC1=O,inactive,inactive,inactive,inactive,–,–,–,–
CN(C)CCC=C1c2ccccc2CCc2ccccc21,inactive,inactive,inactive,inactive,–,–,–,–
O=C(O)CCCCCCCCCCC(=O)O,inactive,inactive,inactive,inactive,–,–,–,–
CCCCOC(=O)C(C)Oc1ccc(Oc2ccc(C(F)(F)F)cn2)cc1 (stereo not given),inactive,inactive,inactive,inactive,–,–,–,–
Cc1cnc(NC(=O)C2=C(O)c3ccccc3S(=O)(=O)N2C)s1,inactive,inactive,inactive,inactive,–,–,–,–
CCCCCCCCCCCCCCCC[N+](C)(C)Cc1ccccc1,inactive,82.2 µM (active) and 32.3 µM (active) and 38.9 µM (active),46.2 µM (active) and 57.4 µM (active),inactive,–,–,–,–
O=NN(CCCl)C(=O)NCCCl,inactive,inactive,inactive,inactive,–,–,–,–
COc1cc2c(cc1N)oc1ccccc12,inactive,inactive,inactive,inactive,–,–,–,–
CC/C=C(\C(=O)N[C@@H]1C(=O)N2C(C(=O)OCOC(=O)C(C)(C)C)=C(COC(N)=O)CS[C@H]12)c1csc(N)n1,inactive,inactive,inactive,inactive,–,–,–,–
